In the library only some 27% were active in any assay of this set; here they are far more common.
CYP2C19 inh = blockers of cytochrome P450 2C19 activity – biochemical, luminescence, ADME assay, primary screen. hit rate 21% among 96,000. CYP2C19 Supersomes, luciferin-H EGE luminescence, 30 min. P33261. AID 778, 2007. inhibition, % at 5 µM;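 active means CYP2C19 inhibition above a set limit at 5 µM in the primary screen, cut at about 50% in these data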;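 further: plate controls were negative control wells for no effect and 2.5 mM tranylcypromine positive control for full effect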
CYP2C9 activ = human CYP2C9 activators, primary screen, biochemical, luminescence; activation factor at 5 µM; AID 1024, 2008; hit rate 1.4% among 96,000; Cytochrome P450 2C9 (Homo sapiens), P11712; recombinant CYP2C9, luciferin-H conversion; hits give high values; factor 1 = untreated enzyme, 0 = blocked;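 active means activation factor of 2 or more for CYP2C9 at a 5 µM dose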;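 further: 0 = sulfaphenazole-blocked wells and 1 = vehicle-only wells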
sEH activator = soluble epoxide hydrolase activators, primary screen, biochemical, human sEH. Bifunctional epoxide hydrolase 2 (Homo sapiens), P34913. purified human sEH enzymatic activity, activator screen. activation, % at 2 µM. hit rate 0.04% among 91,000. AID 717, 2007; in the data active means activation above about 37%
Target sequence (P34913 whole entry, looked up): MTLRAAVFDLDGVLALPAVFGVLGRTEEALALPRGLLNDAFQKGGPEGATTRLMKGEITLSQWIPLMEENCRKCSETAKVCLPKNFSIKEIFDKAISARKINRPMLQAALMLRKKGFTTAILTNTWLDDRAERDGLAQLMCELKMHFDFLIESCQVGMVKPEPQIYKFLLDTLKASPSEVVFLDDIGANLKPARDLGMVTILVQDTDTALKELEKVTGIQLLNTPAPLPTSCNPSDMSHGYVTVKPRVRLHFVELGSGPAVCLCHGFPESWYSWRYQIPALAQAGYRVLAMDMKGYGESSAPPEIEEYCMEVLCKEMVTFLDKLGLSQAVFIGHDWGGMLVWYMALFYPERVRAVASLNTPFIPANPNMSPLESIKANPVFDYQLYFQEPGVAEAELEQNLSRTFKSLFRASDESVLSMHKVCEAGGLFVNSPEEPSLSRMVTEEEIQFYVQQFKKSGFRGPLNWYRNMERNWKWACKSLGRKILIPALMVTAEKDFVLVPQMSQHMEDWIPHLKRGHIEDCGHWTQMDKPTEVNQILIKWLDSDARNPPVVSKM
sEH inhibitor = soluble epoxide hydrolase inhibitors, primary screen, biochemical, human sEH; inhibition, % at 2 µM; hit rate 0.34% among 91,000; recombinant human sEH enzymatic activity assay; Bifunctional epoxide hydrolase 2 (Homo sapiens), P34913; in the data active means inhibition above about 80%
CYP2C19 activ = human CYP2C19 activators, primary screen, biochemical, luminescence | recombinant CYP2C19, luciferin-H EGE luminescence; hits give high values; 0 = fully inhibited enzyme, 1 = untreated enzyme | activation factor at 5 µM | AID 1025, 2008 | 96,000 tested, under 10 active;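 active means activation factor of at least 2 at 5 µM in the primary screen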;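 further: 0 = wells with 2.5 mM tranylcypromine and 1 = vehicle-only wells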
CYP2C9 inh = blockers of cytochrome P450 2C9 activity – biochemical, luminescence, ADME assay, primary screen; P11712; CYP2C9 Supersomes, luciferin-H conversion; inhibition, % at 5 µM; hit rate 20% among 96,000; AID 777, 2007;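 active means blocking of liver enzyme CYP2C9 beyond about 50% at 5 µM, limit read from the data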
The depositor's hits bear a star.

`COCCn1c(Cc2ccccc2)nnc1SCC(=O)NC(C)C` gave CYP2C19 inh 0.2, CYP2C9 activ 1.2, sEH activator -14.2, sEH inhibitor 12.4, CYP2C19 activ 1 and CYP2C9 inh -16.1.
For c1ccc(N2CCN(c3nc4ccccc4n4nnnc34)CC2)cc1 the results were CYP2C19 inh 41.9, CYP2C9 activ 1, CYP2C19 activ 0.6 and CYP2C9 inh -1.3.
COc1ccc(CCNC(=O)CCn2c(SCC#N)nc3ccccc3c2=O)cc1OC was read as CYP2C19 inh 42.2, CYP2C9 activ 0.4, sEH activator -18.9, sEH inhibitor 18.7, CYP2C19 activ 0.6 and CYP2C9 inh 60.4*.
For O=C1C(Cl)=C(N2CCOCC2)C(=O)N1c1ccccc1Cl the results were CYP2C19 inh 93.6*, CYP2C9 activ 0.9, CYP2C19 activ 0.1 and CYP2C9 inh 8.8.
Screening CC(=O)c1ccc(-n2c(C)ccc2-c2ccccc2)cc1 returned CYP2C19 inh 91.2*, CYP2C9 activ 0.2, sEH activator -0.9, sEH inhibitor 1.7, CYP2C19 activ 0.1 and CYP2C9 inh 79.7*.
Screening O=C(COc1ccccc1Cl)NCc1ccco1 returned CYP2C19 inh 25.0, CYP2C9 activ 0.9, sEH activator 2.8, sEH inhibitor 0.2, CYP2C19 activ 0.8 and CYP2C9 inh 6.3.
Screening Cc1cc(C)c(OCC(=O)Nc2ccc3c(c2)OCO3)cc1C returned CYP2C19 inh 20.7, CYP2C9 activ 1.1, sEH activator -18.9, sEH inhibitor 19.4, CYP2C19 activ 0.8 and CYP2C9 inh -9.1.
For Cc1cc(C)c2c(n1)nn1c(NCCCN3CCOCC3)cc(C)nc21 the results were sEH activator -13.3 and sEH inhibitor 14.4.
For CC1=C(C(=O)Nc2ccc(C)cc2C)C(c2ccc(C)o2)NC(=O)N1 (stereo unspecified) the results were CYP2C19 inh -18.3, CYP2C9 activ 1.1, sEH activator 10.5, sEH inhibitor -12.4, CYP2C19 activ 1.2 and CYP2C9 inh -13.4.
For Cc1ccc(C2(C(F)(F)F)NC(=O)N3CCN=C3S2)cc1 (stereo unspecified) the results were CYP2C19 inh 76.1*, CYP2C9 activ 1, sEH activator -4.1, sEH inhibitor 2.9, CYP2C19 activ 0.2 and CYP2C9 inh -4.2.
Screening Cc1cc2c(c(=O)n1Cc1cccnc1)C(c1ccccc1)C(C#N)=C(N)O2 (stereo unspecified) returned CYP2C19 inh 7.0, CYP2C9 activ 0.7, CYP2C19 activ 0.9 and CYP2C9 inh 26.5.
Cc1cc(C)n2ncc(C(=O)NCc3cccnc3)c2n1 was read as CYP2C19 inh 8.6, CYP2C9 activ 1, sEH activator 8.7, sEH inhibitor -9.1, CYP2C19 activ 0.9 and CYP2C9 inh 2.9.
For O=C(OCC1CC(c2ccccn2)=NO1)c1ccc(Br)cc1 (stereo unspecified) the results were CYP2C19 inh 76.9*, CYP2C9 activ 0.2, CYP2C19 activ 0.2 and CYP2C9 inh 81.7*.
For Cc1ccc(Sc2nc(-c3ccccc3)nnc2C(F)(F)F)cc1 the results were CYP2C19 inh -8.0, CYP2C9 activ 0.8, CYP2C19 activ 1.1 and CYP2C9 inh 23.2.
Screening C=CCn1c(=O)/c(=C/c2ccc(O)cc2)s/c1=C(/C#N)c1nnc2n1CCCCC2 returned CYP2C19 inh 31.9, CYP2C9 activ 0.5, sEH activator -1.2, sEH inhibitor 4.1, CYP2C19 activ 0.7 and CYP2C9 inh 49.0.
For Cc1ccc(-n2c(O)c(/C=N/n3cnnc3)c3ccccc3c2=O)cc1 the results were CYP2C19 inh 7.7, CYP2C9 activ 0.1, sEH activator 2.3, sEH inhibitor -1.1, CYP2C19 activ 0.9 and CYP2C9 inh 90.7*.
`Oc1ccccc1CNn1cnnc1` gave CYP2C19 inh -12.4, CYP2C9 activ 1.1, sEH activator -3.9, sEH inhibitor 2.4, CYP2C19 activ 1.1 and CYP2C9 inh -12.5.
C/C(CCc1ccc2c(c1)OCO2)=N\N=C(/N)SC1CC(=O)N(c2ccccc2F)C1=O (stereo unspecified) was read as CYP2C19 inh 21.1, CYP2C9 activ 0.3, sEH activator -10.2, sEH inhibitor 8.6, CYP2C19 activ 0.8 and CYP2C9 inh 74.4*.
`CC(C)N=Cc1c(O)[nH]c2ccccc12` gave CYP2C19 inh 5.4, CYP2C9 activ 0.5, sEH activator -1.5, sEH inhibitor 2.0, CYP2C19 activ 0.9 and CYP2C9 inh 54.5*.
CC(C)CC(C(=O)Nc1oc(-c2ccco2)c(-c2ccco2)c1C#N)N1C(=O)c2ccccc2C1=O (stereo unspecified) was read as CYP2C19 inh 69.4*, CYP2C9 activ 0, sEH activator -3.6, sEH inhibitor 2.5, CYP2C19 activ 0.3 and CYP2C9 inh 97.8*.
O=C(COc1cccc2ccccc12)N1CCN(c2ccccn2)CC1 was read as CYP2C19 inh 95.3*, CYP2C9 activ 2.3*, sEH activator -5.8, sEH inhibitor 7.8, CYP2C19 activ 0 and CYP2C9 inh -125.4.
`O=S(=O)(c1ccccc1)C1(S(=O)(=O)c2ccccc2)CCCC1` gave CYP2C19 inh 97.8*, CYP2C9 activ 0.4, CYP2C19 activ 0 and CYP2C9 inh 57.8*.
Screening O=C1c2ccccc2C(=O)N1CCc1nc2ccccc2c(=O)n1CCCn1ccnc1 returned CYP2C19 inh 49.7, CYP2C9 activ 0.2, sEH activator -8.8, sEH inhibitor 7.7, CYP2C19 activ 0.5 and CYP2C9 inh 80.0*.
`CC(CN1CCCC1)OC(=O)COc1ccccc1` (stereo unspecified) gave CYP2C19 inh -15.7, CYP2C9 activ 1, sEH activator -10.7, sEH inhibitor 9.0, CYP2C19 activ 1.2 and CYP2C9 inh 3.3.
For Cc1ccc2cc(COC(=O)C3CCCO3)c(=O)[nH]c2c1 (stereo unspecified) the results were CYP2C19 inh 0.4, CYP2C9 activ 1, sEH activator -10.3, sEH inhibitor 13.2, CYP2C19 activ 1 and CYP2C9 inh 3.6.
`COC(=O)c1cc(NCc2ccc3c(c2)OCO3)ccc1N1CCOCC1` gave CYP2C19 inh 76.8*, CYP2C9 activ 0.5, CYP2C19 activ 0.2 and CYP2C9 inh 52.1*.
`O=C(NCc1cccs1)c1cccnc1C(=O)O` gave CYP2C19 inh 1.9, CYP2C9 activ 0.9, sEH activator 12.0, sEH inhibitor -15.3, CYP2C19 activ 1 and CYP2C9 inh 5.5.
For Clc1ccc(-n2ncc3c(NCCCn4ccnc4)ncnc32)cc1 the results were CYP2C19 inh 94.6*, CYP2C9 activ 0.1, sEH activator 14.1, sEH inhibitor -12.5, CYP2C19 activ 0.1 and CYP2C9 inh 92.6*.

Assay outcomes: PubChem, several laboratories
